Only some compounds are listed: those with a hit (about 4.1% of all), similar ones and a draw of the others.
DAX1 inh-1 – DAX1 (NR0B1) inhibitors, primary screen, cell-based, HEK293, Gal4-DAX1, luciferase luminescence | Nuclear receptor subfamily 0 group B member 1 (Homo sapiens), P51843 | HEK293 Gal4-DAX1 luciferase reporter | inhibition, % at 6.75 µM | 0.99% of 340,000 active | AID 504766, 2011;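 active means inhibition above the mean over all tested compounds plus 3 SD, cut at about 4.2% in these data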;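 further: 0% = DAX1-transfected cells with DMSO and 100% = empty-vector control cells with DMSO; inhibition shows as a rise in luminescence from relieved DAX1 repression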
Target sequence (P51843 207-470 limits assumed): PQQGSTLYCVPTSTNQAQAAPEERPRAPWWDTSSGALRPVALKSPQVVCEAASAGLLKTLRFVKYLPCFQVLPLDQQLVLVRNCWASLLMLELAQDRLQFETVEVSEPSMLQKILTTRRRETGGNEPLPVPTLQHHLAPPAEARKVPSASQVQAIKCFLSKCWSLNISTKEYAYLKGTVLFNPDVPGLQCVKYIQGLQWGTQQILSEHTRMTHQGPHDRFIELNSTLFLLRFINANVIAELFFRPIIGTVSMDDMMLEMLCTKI
hgDAF12 agonist – H. glycines DAF-12 receptor agonists, primary screen, cell-based, luminescence, HEK293, GAL4 fusion, UAS-luciferase | activation, % at 6.8 µM | 1.8% of 370,000 active | Nuclear hormone receptor DAF-12 (Heterodera glycines), GAL4 fusion | HEK293 GAL4-hgDAF12 UAS-luciferase reporter, agonist luminescence; normalized to butyrate control;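 active means activation above a cutoff set at the mean of all screened compounds plus 3 SD, cut at about 10% in these data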;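 further: 0% = DMSO wells and 100% = sodium butyrate wells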
ssDAF-12 act – S. stercoralis DAF-12 nuclear receptor activators, primary screen, cell-based, luminescence, HEK293, GRIP1 co-expression, lit1-tk-luc | activation, % at 6.8 µM | HEK293 ssDAF-12/GRIP1 lit1-tk-luc reporter; % of 3 µM dafachronic acid response | AID 652126, 2013 | Nuclear hormone receptor DAF-12 (Strongyloides stercoralis) | 1% of 370,000 active;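 active means activation above the mean over all tested compounds plus 3 SD, cut at about 0.9% in these data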;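 further: 0% = DMSO-only wells and 100% = 3 µM delta7-dafachronic acid wells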
DAX1 inh-2 – DAX1 (NR0B1) inhibitors on StAR promoter, primary screen, cell-based, luminescence, SF-1 (NR5A1), full-length DAX-1 | inhibition, % at 6.8 µM | 1.1% of 370,000 active | HEK293T StAR-luciferase reporter, SF-1/DAX-1 repression relief;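 active means inhibition above the mean over all tested compounds plus 3 SD, cut at about 3.6% in these data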;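 further: 0% = DAX-1 cells with DMSO and 100% = cells lacking DAX-1 with DMSO; higher inhibition means more luminescence from relief of DAX-1 repression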
hcDAF-12 act – H. contortus DAF-12 nuclear receptor activators, primary screen, cell-based, luminescence, HEK293, lit1-tk-luc reporter | HEK293 hcDAF-12 lit1-tk-luc reporter; 0% DMSO, 100% Δ7-dafachronic acid | activation, % at 6.8 µM | 1.4% of 370,000 active;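 active means activation above the mean of all tested compounds plus 3 SD, cut at about 5.5% in these data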;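 further: 100% = response to 3 µM Δ7-dafachronic acid high control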
Numbers without * were called inactive; nt = no result given.

SMILES	DAX1 inh-1	hgDAF12 agonist	ssDAF-12 act	DAX1 inh-2	hcDAF-12 act
O=C1c2c(-c3ccc(Br)cc3)noc2CCN1Cc1cn(C2CCCC2)nn1	nt	0	-1	-1	0
C[C@@H]1CN([C@H](C)CO)C(=O)CCCn2nncc2CO[C@@H]1CN(C)S(=O)(=O)c1ccc(C#N)cc1	1	-1	-2	0	1
c1ccc(COc2ncnc3c2ncn3CCCNC2CCN(Cc3ccccc3)CC2)cc1	0	1	-1	1	0
Cc1nn(-c2ccccc2)c(N)c1-c1ccccc1	-1	9	1.0*	1	5
Cc1c(NC2=C(Cl)C(=O)N(c3ccccc3Cl)C2=O)c(=O)n(-c2ccccc2)n1C	0	1	0.9*	0	5
O=C(NC1CCCCN(Cc2ccc(Cl)cc2)C1=O)c1cccc(C(F)(F)F)c1 (centres undefined)	nt	-2	-2	-1	0
CN(C)S(=O)(=O)c1ccc(C(=O)OCCCN=C2NS(=O)(=O)c3ccccc32)cc1	4.4*	1	-1	-1	-2
CC(=O)c1ccc(Nc2cc(C)nc3c(C)cccc23)cc1	0	11*	-1	0	3
CCc1c(C)sc(NC(=S)N2CCN(CC)CC2)c1C(=O)OC	5.2*	1	-2	0	-2
CC(c1c[nH]c2ccccc12)c1c[nH]c2ccc(Br)cc12 (centres undefined)	nt	4	0	-1	5.6*
Cc1ccc(NC(=O)O/N=C/c2ccc(N(C)C)cc2)cc1	3	13*	0	2	2
CC(C)(C)NC(=O)Cn1c(SCC(=O)NC2CC2)nc2ccccc21	4.7*	-2	0	0	-1
C=CCN=C1NC(c2cccc(Cl)c2)C(C(=O)OC)=C(C)N1Cc1ccc(C(F)(F)F)cc1 (centres undefined)	nt	1	-1	0	0
CCOC(=O)C1(C)CCCN1C(=O)c1c(F)cccc1F (centres undefined)	nt	6	-2	0	2
CCOc1ccc(NC(=O)CN2C(=O)NC(C)(c3ccc(OC(F)F)cc3)C2=O)cc1 (centres undefined)	-1	1	-1	-1	0
COc1ccc2c(c1)CN1C(=O)N(CCc3ccccc3)S(=O)(=O)CC21 (centres undefined)	nt	5	-1	1	1
COc1ccc(NC2=C(NC(C)=O)C(=O)c3ccccc3C2=O)cc1	-1	0	-1	-1	-1
CCCCCCCCN1C(=O)[C@H](CC(=O)NCc2ccc(OC)c(OC)c2)C[C@@]2(C(=O)OC)CC(C)(C)CC=C12	nt	0	-2	0	0
COc1ccc(/C=N/OC(=O)Nc2ccccc2OC)cc1	-1	12*	0	-1	1
O=C(NCc1ccccc1)[C@H]1CCCN1C(=O)[C@H]1CCCN1C(=O)c1cccc(F)c1	nt	0	-1	0	0
O=C(N/N=C/c1ccc2c(c1)OCO2)c1ccc2c(c1)OCCO2	1	13*	-1	1	1
COc1ccc(C(=O)Nc2cc(OC)nc(OC)n2)cc1	1	12*	0	2	4
Clc1ccc(Cl)c(-c2nn3c(COc4ccccc4)nnc3s2)c1	1	0	1.4*	0	2
O=C(CSc1nc2ccc(Cl)cc2[nH]1)Nc1ccc2[nH]c(=O)[nH]c2c1	0	0	1.0*	1	3
Cc1ccccc1NC(=O)Nc1ccc(C(F)(F)F)cc1	1	11*	0	1	0
SMILES	DAX1 inh-1	hgDAF12 agonist	ssDAF-12 act	DAX1 inh-2	hcDAF-12 act
O=C(CSCC(=O)N1CCCCC1)Nc1nc(-c2ccc(Cl)s2)cs1	0	7	-1	-1	5
O=c1cc(Cl)[nH]c(=O)n1CCNc1ncc(C(F)(F)F)cc1Cl	2	11*	-1	1	5
COc1cc2c(c(OC)c1OC)C1(CCCCC1)CC2NS(=O)(=O)C(C)C (centres undefined)	nt	1	-1	0	-2
O=C(NNC(=O)c1ccccc1F)c1cccc(-n2cccc2)c1	1	4	-1	3.7*	-1
CC(C)c1ccc(N=C2NN=C(c3cccs3)CS2)cc1	7.2*	6	0	3	2
Cc1nn(-c2ccccc2)c(N)c1C1(O)C(=O)N(C)c2ccccc21 (centres undefined)	-1	0	-1	0	1
CCc1ccc(C(=O)/C=C/c2cnn(C)c2C)s1	5.2*	12*	-1	3	2
COc1ccc(NC(=O)c2ccc3ncsc3c2)cc1	1	10	1.3*	0	1
Oc1ccccc1CNc1ccc(Br)cn1	2	12*	-1	1	4
COc1ccc(C(=O)N2CCC2(C)C(=O)NC(C)C)cc1 (centres undefined)	nt	1	-1	0	-1
Cc1cccc(NC(=O)CN(C)S(=O)(=O)c2ccc3c(c2)n(C)c(=O)c(=O)n3C)c1C	0	-1	-1	-1	6.1*
Cc1cccc(-c2cc3nc(-c4ccccc4)cc(=O)n3[nH]2)c1	6.4*	7	0	1	1
Cc1cccc(OCC(=O)Nc2ccc3c(C)cc(=O)oc3c2)c1	1	-2	-1	1	-2
O=C(Cc1cccnc1)N[C@@H]1CC[C@H](CCn2cc(Cc3ccccc3)nn2)O[C@@H]1CO	nt	-2	0	1	-2
N#Cc1cnc(Nc2nc3ccccc3o2)nc1-c1ccccc1	-1	-1	-1	-1	0
COc1ccc(OC)c(NC(=O)c2ccccc2N(Cc2ccccc2)C(=O)C(C)Cl)c1 (centres undefined)	nt	-1	-1	-1	-2
COC(=O)[C@]12C[C@H](CC(=O)N3CCN(C(=O)c4ccco4)CC3)C(=O)N(Cc3ccccc3)C1=C[C@H](C(C)C)O[C@@H]2C1CC1	nt	-3	-2	1	-1
Cc1cc(C)n(-c2nc3ccccc3s2)n1	0	6	-1	0	-1
CC(=O)c1sc(-c2ccc(F)cc2F)nc1C	0	-1	-1	0	0
COc1ccc(Cn2c(C)c(CC(=O)Nc3ccc(Oc4cccnc4)c(C)c3)c3ccccc32)cc1	nt	1	0	-1	1
O=C(N/N=C/c1ccc(Cl)cc1Cl)c1ccncc1	1	3	-1	-1	-2
O=S1(=O)c2c(NCc3ccco3)cccc2Oc2ccccc2CN1Cc1cn(Cc2ccc(Cl)cc2)nn1	nt	-4	-1	1	-3
COc1ccc(N/C=C/C(=O)c2ccccc2)cc1	-3	12*	1.0*	4.4*	5
Cc1cc(SCC(=O)O)nc2ccccc12	-1	0	-1	0	0
